MCF10A rereplic: inducers of DNA re-replication in MCF 10A breast cells; MCF 10A DNA re-replication, Hoechst nuclear intensity, 48 h; Potency, µM (highest dose often 46.1 µM), for the others: top-dose activity, positive = re-replication, hits mostly activators; 350,000 compounds, 2.9% hits; AID 624296; further: potency means the concentration at half of the fitted maximal effect; % of control where 0% means no effect; nearly all actives have a fitted effect of over 50% in size
TDP1 cell noCPT: qHTS for Inhibitors of human tyrosyl-DNA phosphodiesterase 1 (TDP1): qHTS in cells in absence of CPT; AID 686978, 2013; 420,000 compounds, 15% hits; DT40 Tdp1-/- hTDP1 cells, no CPT, ATP luminescence, 48 h; Potency, µM (titrated, usually from 46.2 µM), inactives show at the top dose activity change, negative = growth inhibition, usual class: inhibitors; further: potency means the concentration at half of the fitted maximal effect; on the % scale 0 is the no-effect control and ±100 the full control effect; nearly all actives have a fitted effect of over 55% in size
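Chicken DT40 Tdp1-/- cells stably complemented with human TDP1 were seeded at 400 cells/well with DMSO in place of 20 nM camptothecin. After compound pinning, cells grew at least 48 hr at 37 °C; viability read by CellTiter-Glo luminescence.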
IL-1B inflam inh: inflammasome signaling inhibition, IL-1 beta readout. AID 743279. THP-1 LPS/ATP IL-1B secretion, AlphaLISA, 16 h; hits give low values. activity change, % at 57.5 µM. 360,000 compounds, 4.7% hits; in the data active means activity change below about -50%; inconclusive means mostly about -30% to -49%; further: on the % scale 0 is the no-effect control and ±100 the full control effect
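THP-1 cells pretreated 1 hr with compounds (up to 57.5 uM final), then stimulated with LPS (250 ng/mL final) plus ATP (1.25 mM final); secreted IL-1B measured by AlphaLISA after 16 hr, decreased signal indicating inhibition.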
SW480 rereplic: induces DNA re-replication in SW480 colon adenocarcinoma cells; AID 624297; SW480 DNA re-replication, Hoechst DNA content imaging, 48 h; 340,000 compounds, 1.8% hits; Potency, µM (series often up to 46.1 µM), without a hit: top-dose re-replication activation, most hits filed as activators; further: potency means the concentration at half of the fitted maximal effect; % of control where 0% means no effect; nearly all actives have a fitted effect of over 55% in size
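DNA re-replication was detected as more nuclei of elevated Hoechst intensity after 48 hr exposure to compound (23 nL pinned per well of 250 cells).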
DT40 TDP1 CPT: growth inhibition of DT40 Tdp1-/-;hTDP1 cells with camptothecin (screen for TDP1 inhibitors) | AID 686979 | Potency, µM (titrated, usually from 46.2 µM), without a hit: top-dose activity change, negative = growth inhibition, actives largely listed as inhibitors | chicken DT40 Tdp1-/-;hTDP1 cells + 20 nM CPT, ATP luminescence, 48 h | 420,000 compounds, 12% hits; further: potency means the concentration at half of the fitted maximal effect; on the % scale 0 is the no-effect control and ±100 the full control effect; nearly all actives have a fitted effect of over 55% in size
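Cell growth measured by CellTiter-Glo luminescence after a minimum 48 h, 37 C compound exposure with 20 nM CPT in Tdp1-knockout DT40 cells stably expressing hTDP1, seeded 400/well; qHTS titration format.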
BCR signal inh: inhibitors of chronic active B-cell receptor signaling; AID 493014; 340,000 compounds, 0.05% hits; ABC-DLBCL IkBa-CBG/CBR reporter, luminescence ratio, 4 h; Potency, µM (doses to about 46.1 µM), inactives show at the top dose activity change, negative = inhibition, actives largely listed as inhibitors; active means well fitted inhibition curve with a large enough effect in the signal ratio, with a control signal flat, not every such curve was filed as active; inconclusive means small, poorly fitted or top-dose-only effect, or effect the other way, or a change in a side signal; the % refers to the signal ratio;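 further: potency means the concentration at half of the fitted maximal effect; plate controls were basal doxycycline-induced cells for no effect and cells given 10 µM MG132 for full effect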
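TMD8 ABC-DLBCL cells carrying doxycycline-inducible green luciferase fused to IkappaBalpha plus unfused red luciferase were exposed to compounds (up to 46 uM) for 4 hrs at 37C. Activity came from the overlap-corrected green/red luminescence ratio.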
The depositor's hits bear a star; ? = inconclusive; . = not tested or not shown; ! = not confirmed by another sample. A selection: hits, their analogues and other compounds. The true share with any hit is near 19%. Unless noted, the call rests on the fitted dose curve; in most records, active means well fitted curve in the direction sought with a large enough effect; inconclusive means small, poorly fitted or top-dose-only effect, or another doubt; inactive means no such curve, though single readings can be large; an effect the other way counts as inactive or inconclusive.

SMILES	MCF10A rereplic	TDP1 cell noCPT	IL-1B inflam inh	SW480 rereplic	DT40 TDP1 CPT	BCR signal inh
CCOc1ccc(NC(=O)Cn2c(=O)n(Cc3ccccc3)c(=O)c3sc4ccccc4c32)cc1	.	9.2µM*	.	.	6.5µM*	.
O=C(CN1C(=O)c2ccccc2S1(=O)=O)Nc1ccccc1	6.5µM*	-4%	3	0%	-2%	?
CCC1(c2ccc(OC)cc2)NC(=O)N(CC(=O)c2ccc3c(c2)OCCO3)C1=O (centres undefined)	-6%	?	-14	-7%	-23%	-7%
Cc1ccccc1C(=O)Nc1cccc(NC(=O)c2ccc(-c3ccc(Br)cc3)o2)c1	?	8.2µM*	21	22%	23µM*	-8%
O=S(=O)(NCCc1ccccc1)c1cccs1	10%	-18%	-3	2%	-11%	0%
CCN(CC)CCCNC(=O)c1cc(Nc2ccc(OC)cc2)nc2ccccc12	?	23µM*	-60*	?	18µM*	0%
Cc1cccc(CNc2ncnc3ccc(-c4ccc5c(c4)OCO5)cc23)c1	?	18µM*	.	0%	?	?
Cc1cc(C)nc(NC(=NCCc2c[nH]c3ccccc23)NC(=O)c2ccco2)n1	?	10µM*	-28	-10%	21µM*	0%
CC[C@]1(C(=O)OC)[C@H]2C(=O)N(C)C(=O)[C@H]2[C@H]2CN=C(SC)N21	10%	-4%	18	-9%	4%	.
Cc1cccc(S(=O)(=O)N(C)C[C@@H]2OCc3cn(nn3)CCCC(=O)N([C@H](C)CO)C[C@H]2C)c1	.	?	14	.	-27%	.
CN(C)CCNc1nc(Oc2cccc(F)c2)c2sccc2n1	.	?	-29	.	?	.
CCOC(=O)c1noc2ncnc(Nc3cc(Cl)c(OC)cc3OC)c12	.	10%	.	.	-12%	.
Cn1c(=O)c(C(=O)NC2CCCCCCC2)c(O)c2ccccc21	0%	21µM*	6	-2%	21µM*	0%
Cn1c(C(=O)NCCCN2CCCC2=O)cc2c(=O)n(C)c3ccccc3c21	3%	-2%	-10	-5%	-28%	6%
Cc1sc(/C=C2\C(=O)ON=C2c2ccccc2)cc1Br	.	.	.	.	.	-4%
CC(C(=O)NCC1CCCCC1)N(C)Cc1ccc(Cl)cc1 (centres undefined)	20%	18µM*	-23	-1%	?	4%
O=c1c2sc3ccccc3c2n(Cc2ccccc2)c(=O)n1Cc1ccccc1	.	-22%	.	.	-2%	.
O=C(Nc1cccc(Cl)c1)Nc1cnccn1	6%	-1%	3	-1%	4%	8%
Cc1ccc(S(=O)(=O)CCC(=O)Nc2ccccc2C)cc1	3%	23µM*	12	-5%	?	?
CCCCN(C(=O)C1CCN(C(=O)c2ccccc2C)CC1)c1c(N)n(CC(C)C)c(=O)[nH]c1=O	8%	23%	-8	20%	-10%	.
COc1cc(OC)cc(-c2nnc(SCc3cccnc3)o2)c1	-6%	-25%	-9	-8%	26µM*	?
COc1ccc(CC(=O)OCC(=O)NCc2ccc(C)cc2)cc1OC	1%	5%	22	1%	8%	0%
O=C(Cn1ncc(Cl)c(Cl)c1=O)N1CCN(S(=O)(=O)c2ccc3ccccc3c2)CC1	?	4.6µM*	-103*	?	2.9µM*	?
O=C(c1ccc2c(c1)OCCO2)N1CCCC(CNS(=O)(=O)c2cccs2)C1 (centres undefined)	16%	-4%	5	-3%	1%	-29%
CCN1C(=O)c2cccc3cccc1c23	?	?	36	22%	29µM*	-24%
SMILES	MCF10A rereplic	TDP1 cell noCPT	IL-1B inflam inh	SW480 rereplic	DT40 TDP1 CPT	BCR signal inh
Cc1ccc(F)c([C@H]2[C@H]3C=CC[C@@H](C)[C@@H]3C(=O)N2Cc2ccccc2)c1	?	?	91	-4%	?	-10%
CCC(=O)NC(c1ccc(OC)c(OC)c1)c1cc(Cl)c2cccnc2c1O (centres undefined)	?	4.6µM*	-5	?	4.1µM*	-2%
Cc1ccc(S(=O)(=O)NC(=O)C2(C)CCN2C(=O)C2CC2)cc1 (centres undefined)	.	7%	8	.	6%	.
COc1ccc(C(CNC(=O)c2cccc(S(=O)(=O)Nc3ccc(F)cc3)c2)N(C)C)cc1 (centres undefined)	0%	?	-11	2%	?	-3%
OCCOCCN1CCN(C2=Nc3ccccc3Sc3ccccc32)CC1	-20%	19µM*!	-15	-10%	24µM*!	1%
CNc1nc(-c2cccs2)cc(C(F)(F)F)c1C#N	18µM*	-4%	4	5.8µM*	-2%	-5%
Cc1nc2cc(NC(=O)c3ccc(S(=O)(=O)N(C)c4ccccc4)cc3)ccc2o1	15%	16µM*	-56*	-10%	?	4%
COc1cc(S(=O)(=O)N2CCOCC2)ccc1NC(=O)COC(=O)c1cc(OC)c(OC)c(OC)c1	-3%	?	0	-5%	-18%	0%
COc1cccc(/C=N/NC(=O)C(=O)N/N=C/c2cccc(OC)c2O)c1O	3%	1.6µM*	154	6.5µM*	1µM*	4%
C=CCn1c(O)c(N=NC(=S)Nc2ccccc2C)c2cc(S(=O)(=O)N3CCOCC3)ccc21	-31%	0.73µM*	-1	?	3.3µM*	?
COc1ccc(N/C(C)=C/C(=S)Nc2ccccc2)cc1	29%	?	25	-1%	10µM*	-18%
COc1ccc(-c2cc(C)no2)cc1S(=O)(=O)Nc1ccccc1	?	9.2µM*	-12	?	26µM*	-8%
Cc1ccsc1C(=O)C1CCCN(Cc2cn(C)nc2-c2ccccc2)C1 (centres undefined)	3%	?	-2	-3%	?	-23%
CSCC[C@H](NC(=O)[C@@H]1CSC2c3ccccc3C(=O)N21)C(=O)N1CCC[C@H]1CO (some centres undefined)	-1%	-3%	15	3%	3%	10%
O=C(CN1C(=O)NC2(CCCCCCC2)C1=O)Nc1ccc(OC(F)F)cc1	5%	18µM*	-14	?	23µM*	-2%
COc1cc(/C=C/C(=O)c2ccccc2O)cc(OC)c1OC	?	?	-98*	?	-30%	?
O=C(Nc1c(C(=O)c2ccccc2)oc2ccccc12)c1cc(=O)c2ccccc2o1	.	1%	.	.	15%	.
COc1ccc(-n2nc(C(=O)NCCc3ccc(OC)c(OC)c3)c3c4ccccc4n(C)c3c2=O)cc1	.	15µM*	.	.	16µM*	.

Source: PubChem
